High-throughput results as filed in PubChem.
An excerpt weighted towards active compounds, which were near 2.8% of everything screened.
KDM5B inhibitor: KDM5B demethylase inhibition; Q9UGL1; KDM5B demethylase, FDH-coupled NADH fluorescence (FDH is formaldehyde dehydrogenase); Potency, µM (titrated, usually from 57.7 µM), usual class: inhibitors; hit rate 2.6% among 220,000; AID 1347165; active = well fitted inhibition curve with a large enough effect; inconclusive = small, poorly fitted or top-dose-only effect; inactive = no such curve, though single readings can be large or run the other way; note: nearly all actives have a fitted effect of over 70% in size
Target sequence (Q9UGL1 whole entry, looked up): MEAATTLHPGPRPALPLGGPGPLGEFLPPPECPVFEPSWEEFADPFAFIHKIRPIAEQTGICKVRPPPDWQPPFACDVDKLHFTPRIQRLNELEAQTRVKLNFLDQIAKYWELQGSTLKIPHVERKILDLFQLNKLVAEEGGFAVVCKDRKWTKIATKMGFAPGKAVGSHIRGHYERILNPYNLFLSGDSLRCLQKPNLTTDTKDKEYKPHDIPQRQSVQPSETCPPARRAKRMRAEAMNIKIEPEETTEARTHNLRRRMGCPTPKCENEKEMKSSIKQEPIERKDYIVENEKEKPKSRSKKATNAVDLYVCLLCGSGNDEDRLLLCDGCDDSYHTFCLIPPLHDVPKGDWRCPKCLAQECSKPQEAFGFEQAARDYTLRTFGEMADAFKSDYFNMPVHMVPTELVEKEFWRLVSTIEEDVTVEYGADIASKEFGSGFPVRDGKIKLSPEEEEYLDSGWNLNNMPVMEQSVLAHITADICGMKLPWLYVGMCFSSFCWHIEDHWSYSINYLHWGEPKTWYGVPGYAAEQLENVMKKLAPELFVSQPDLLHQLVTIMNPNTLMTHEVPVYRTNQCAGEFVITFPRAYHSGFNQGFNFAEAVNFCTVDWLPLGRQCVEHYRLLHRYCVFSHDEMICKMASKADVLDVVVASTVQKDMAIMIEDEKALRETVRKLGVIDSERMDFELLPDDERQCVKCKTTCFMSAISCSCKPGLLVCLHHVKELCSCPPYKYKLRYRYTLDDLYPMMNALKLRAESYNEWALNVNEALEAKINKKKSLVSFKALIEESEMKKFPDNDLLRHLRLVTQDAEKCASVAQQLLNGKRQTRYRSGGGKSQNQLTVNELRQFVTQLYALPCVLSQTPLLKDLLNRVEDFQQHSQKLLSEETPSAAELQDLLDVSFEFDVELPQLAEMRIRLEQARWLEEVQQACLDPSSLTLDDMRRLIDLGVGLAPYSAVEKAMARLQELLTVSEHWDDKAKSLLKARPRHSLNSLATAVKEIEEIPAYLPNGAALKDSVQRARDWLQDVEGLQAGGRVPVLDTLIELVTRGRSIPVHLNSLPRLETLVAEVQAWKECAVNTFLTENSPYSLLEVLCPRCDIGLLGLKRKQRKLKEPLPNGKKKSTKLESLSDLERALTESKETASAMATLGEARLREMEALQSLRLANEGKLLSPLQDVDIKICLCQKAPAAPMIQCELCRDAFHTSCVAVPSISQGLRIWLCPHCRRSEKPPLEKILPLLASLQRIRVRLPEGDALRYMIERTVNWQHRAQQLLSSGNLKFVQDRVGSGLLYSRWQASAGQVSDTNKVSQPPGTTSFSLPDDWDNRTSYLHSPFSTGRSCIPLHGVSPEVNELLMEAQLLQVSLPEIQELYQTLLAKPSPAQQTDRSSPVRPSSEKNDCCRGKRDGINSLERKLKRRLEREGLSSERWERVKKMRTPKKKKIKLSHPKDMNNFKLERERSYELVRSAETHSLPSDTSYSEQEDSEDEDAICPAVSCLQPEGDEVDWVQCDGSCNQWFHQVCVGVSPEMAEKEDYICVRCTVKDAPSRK
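Here, H3K4me3 peptide (12.5 µM in substrate mix) is demethylated by KDM5BΔAP, 200 nM final, after 10 min compound exposure. Formaldehyde product is coupled through FDH (0.25 U/mL in mix) to NADH fluorescence; 30-min ΔRFU feeds dose-response curves.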
IP6K1 inhibitor: IP6K1 kinase inhibition; hit rate 0.81% among 140,000; activity change, % (series mostly up to about 58 µM); AID 1645851; Q92551; IP6K1 kinase, ADP-Glo luminescence, 2 h; active compounds read low; in the data active = activity change below about -25%
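ADP-Glo luminescence measures ADP made by human IP6K1 during a 2 h RT reaction with ATP/IP6 (mix at 1.3 mM/130 uM); top library doses 57.5 and 19.1 uM final.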
A number is an active result; - = inactive; ? = inconclusive; . = no result given.

SMILES | KDM5B inhibitor | IP6K1 inhibitor
COc1ccc(-c2cc(C(=O)N3CCCC(C)C3)c3cnn(C)c3n2)cc1 (stereo unspecified) | . | -
CCN(CC)CCNC(=O)c1ccc2c(c1)n(Cc1cccc(F)c1)c(=O)c1ccnn12 | 28µM | -
O=C(c1ccccc1)N1CCC(C(=O)N2CCC(N3CCOC3=O)CC2)CC1 | . | -
Cc1ccc(SC(C)C(=O)Nc2ccc(C)cc2C)cc1 (stereo unspecified) | - | .
COc1cccc(NC(=O)c2ccc3c(c2)NC(C)(COc2ccc4[nH]ccc4c2)CO3)c1 (stereo unspecified) | 32µM | -
Clc1ccc(Sc2ncccc2Cl)cc1 | - | .
CN1CCOc2c(C(=O)NCCC(N)=O)cc(-c3ccccc3)cc21 | 35µM | -
COc1ccc2cc(C(=O)NCCC(=O)Nc3ccc4c(c3)OCCO4)[nH]c2c1 | - | .
CN(C)C[C@@H]1CN(c2ncccn2)C[C@H]1NC(=O)c1ccc(Cl)cc1 | 28µM | -
Cc1cc(C)n(C(C)CC(=O)Nc2ccc(C)c(F)c2)n1 (stereo unspecified) | - | -
O=C(NCC1CC1)c1cc2n(n1)CC(c1ccc3c(c1)OCO3)OC2 (stereo unspecified) | - | -
COc1ccc(OC)c(S(=O)(=O)N2CCCCC2CCn2cc(C(=O)N(C)C)nn2)c1 (stereo unspecified) | . | -
CCn1ncc(C(=O)N[C@@H]2CN(c3ncccn3)C[C@H]2CN(C)C)c1C | 25µM | -
O=C(COc1ncnc2c(Cl)cc(Cl)cc12)N1CCCCCC1 | - | .
Cn1ccc(NC(=O)c2ccc3c(c2)NC(C)(CNCc2ccccc2)CO3)n1 (stereo unspecified) | ? | -
O=C(NCC1CCCO1)Nc1c(NC2CCCCC2)c2ccccc2oc1=O (stereo unspecified) | - | .
Fc1cccc(CN(Cc2ccco2)C2CCCC2)c1 | - | .
CN(C)CCNC(=O)c1nc2nc(-c3ccccc3)c(-c3ccc(Cl)cc3)cc2n1C | 28µM | -
c1nc2nc(Nc3ccc(N4CCOCC4)cc3)nc(NC3CCCCC3)c2[nH]1 | . | -41
O=C(NCC(F)(F)F)c1ccc2oc(-c3cccnc3)nc2c1 | . | -
CC(NC(=O)CCNC(=O)C(C)(C)C)C(=O)NC1CCCC1 (stereo unspecified) | - | .
NC(=O)C1CCN(c2cc(-c3noc([C@@H]4CCCN4Cc4ccncc4)n3)ccn2)CC1 | 31.6µM | -
CCc1ccc(C(=O)N(Cc2ccco2)C2CC2)s1 | - | .
O=C(O)c1ccc(Nc2ncnc3scc(-c4ccccc4)c23)cc1 | - | -
O=C(NCc1ccc(F)cc1)c1cn2cc(-c3ccccc3)sc2n1 | . | -
SMILES | KDM5B inhibitor | IP6K1 inhibitor
CCOC(=O)C1c2c(OC)ccc3c2C(=CC(C)(C)CO3)CN1Cc1ccccc1 (stereo unspecified) | . | -
Cc1ccc2nsnc2c1NC(=O)c1ccc(Cl)cc1Cl | - | .
CNC(C)c1ccncc1 (stereo unspecified) | 16µM | -
CCC(C)NC(=O)c1ccc(-c2ccc(OC)nn2)cc1Cl (stereo unspecified) | . | -
O=C(O)c1ccc2c(c1)n(Cc1cccc(F)c1)c(=O)c1ccnn12 | 28µM | -
CN(C)c1cccc(C(=O)NC2CCN(c3cc(-c4ccc(Cl)cc4)[nH]n3)C2)c1 (stereo unspecified) | ? | -
Cc1cc(C)c(CNC(=O)c2cc(-c3ccccc3C)cc3c2OCCN3C(C)C)c(=O)[nH]1 | 32µM | -
O=C(NCc1ccc(F)cc1)C1CC(=O)N(c2n[nH]c3ccccc23)C1 (stereo unspecified) | ? | -
N#Cc1cccc(-c2cn3c(n2)N(C(=O)Cc2ccsc2)CCC3)c1 | 32µM | -
Brc1ccc(CN2CCC(c3nc4ncccc4[nH]3)CC2)cc1 | - | -
CCn1cc(S(=O)(=O)N2CCC(F)(c3nc(-c4ccncc4)no3)CC2)cn1 | . | -
O=C(Nc1ccc(Cl)cc1)N1CCC(C(=O)N2CCC(N3Cc4ccccc4C3=O)CC2)CC1 | . | -
N#CC1CCN(C(=O)C2CCCN(Cc3cccc(-c4ccsc4)c3)C2)CC1 (stereo unspecified) | . | -
O=C(NCc1cccnc1)c1nc(-c2cccc(F)c2)c2cnccn12 | 22.4µM | -
CCOCC(=O)N1CCC2(CC1)C(OC)C(=O)N2CC1CC1 (stereo unspecified) | . | -
O=C(NCc1cccnc1)c1nc(-c2ccc(F)cc2)c2cnccn12 | 28.2µM | -
Cc1cc(NC(=O)c2cccnc2)c(C)cc1I | - | .
COCCN1CCCC[C@]2(C[C@H](C(=O)O)[C@H](c3ccco3)N2C(=O)Cc2ccccc2)C1=O | . | -
C[S+](=O)([O-])c1ccc(-c2nc(C(=O)NCc3cccs3)n3ccccc23)cc1 | - | -
